Results filed as inconclusive are left out. The source made the active and inactive calls. Rule for the calls, unless noted: active = hit-call score of the fitted dose curve at least 0.9, where 1 is the maximum; inactive = score below 0.9.
Assays:
[1] = TAMU_HCS_1.5hr_SingleDonor1434_Cytotoxicity: Cytotoxicity Assessment using High-content Screening (HCS) Fluorescent Imaging for the Texas A&M University (TAMU) 1.5-hr Human Induced Pluripotent Stem Cell (iPSC)-derived Cardiotoxicity Assay (AID 2284234; active = hit-call score of the fitted dose curve at least 0.9, where 1 is the maximum)
Outline: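 Nuclear counts from Hoechst 33342 imaging define cytotoxicity here, with EC10 (10% cell-count loss relative to DMSO) as point of departure. iPSC cardiomyocytes received 0.2-100 uM test chemical in 0.5% DMSO for 1.5 h at 37 C.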

[2] = TAMU_PeakParms_SingleDonor1434_QT: Texas A&M University (TAMU) 1.5-hr Human Induced Pluripotent Stem Cell (iPSC)-derived Cardiomyocytes Calcium (Ca+2) Flux Assay for Cardiotoxicity: QT (decay-rise ratio) (AID 2284235; active = hit-call score of the fitted dose curve at least 0.9, where 1 is the maximum)
Outline: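 Decay/rise ratio of calcium-flux fluorescence scored after 90 min exposure (37C) of donor 1434 iPSC cardiomyocytes to 0.2–100 uM (0.5% DMSO). Beat-cessation and severe-notch points removed; POD is EC05, a 5% rise over DMSO.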

[3] = CCTE_Mundy_HCI_Cortical_NOG_NeuronCount: CCTE's Neurite Outgrowth Assay in rat cortical cells for Neuron Count, Mundy Lab (AID 2284236; active = hit-call score of the fitted dose curve at least 0.9, where 1 is the maximum;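 note: neurons counted by imaging betaIII-tubulin and Hoechst stained cortical cells; cells exposed to compound for about 48 hours before fixation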)
Outline: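 Read-out: neuron number by high-content imaging of betaIII-tubulin (Alexa Fluor-488) and Hoechst-labelled rat primary cortical cells.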

[4] = CCTE_Mundy_HCI_Cortical_NOG_BPCount: CCTE's Neurite Outgrowth Assay in rat cortical cells for Branch Point Count, Mundy Lab (AID 2284237);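 for AC50: branch points counted about two days after chemical exposure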
Outline: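 Measured 50.33 h after dosing, this morphology endpoint uses rat primary cortical cultures labelled for betaIII-tubulin. Branch points are quantified by high-content imaging, with DMSO as negative control and baseline.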

[5] = CCTE_Mundy_HCI_hNP1_Casp3_7: CCTE's Caspase-Glo 3/7 Assay in human neuroprogenitor cells for Apoptosis, Mundy Lab (AID 2284240)
Outline: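 Luminescent caspase-3/7 readout, 26.5 h post-dose, in human neural progenitor cells from WA09 embryonic stem cells. Cells grew 40–44 h at 37 °C, 5% CO2 before chemical addition. Activity analysed as signal increase over DMSO baseline.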

[6] = CCTE_Mundy_HCI_Cortical_Synap_Neur_Matur_NeuronCount: CCTE's Synaptogenesis and Neurite Maturation Assay in rat cortical cells for Neuron Count, Mundy Lab (AID 2284242; active = hit-call score of the fitted dose curve at least 0.9, where 1 is the maximum;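 for AC50: hits reduce neuron count versus DMSO baseline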)
Outline: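 Neuron counts come from automated high-content imaging of Hoechst nuclei and MAP2/synaptophysin immunostaining at DIV 12, with loss of signal judged against DMSO. Cultures of rat cortical cells had glial growth arrested by AraC at DIV 5; chemical exposure began DIV 7.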

[7] = UKN2_HCS_IMR90_cell_viability: Viability Assessment in the University of Konstanz (UKN) Leist Lab Neural Crest Cell Migration Assay in human induced IMR90 Pluripotent Stem Cells (UKN2) (AID 2284233);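 note: cells exposed to compound for 24 h after a 24 h migration phase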
Outline: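 Viability read as calcein-AM fluorescence by high-content imaging, Hoechst co-stain, 30 min. Human iPSC (IMR90) neural crest cells had migrated 24 h into stopper-defined gaps before 24 h chemical exposure. Fitted bidirectionally relative to DMSO.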

[8] = UKN4_HCS_LUHMES_cell_viability: Viability Assessment in the University of Konstanz (UKN) Leist Lab Neurite Outgrowth Assay in human LUHMES cells (UKN4) (AID 2284232)
Outline: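 Viability was read by high-content imaging of calcein-AM/H-33342-stained cells after 24 h toxicant exposure, staining included. Cells: human LUHMES on day 2 of dopaminergic differentiation, dosed shortly after attachment; DMSO baseline, bidirectional curve fitting.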

Compound: CCCCCCCCn1sccc1=O
- AC50 [1]: 7.87 µM (active)

Compound: Clc1ccc(C(c2ccc(Cl)cc2)C(Cl)(Cl)Cl)cc1
- AC50 [1]: 50 µM (active)
- outcome [2]: inactive

Compound: [O-][Cl+]O
- outcome [3]: inactive
- outcome [4]: inactive
- outcome [5]: inactive
- outcome [6]: inactive

Compound: CCCCOC(=O)c1ccccc1C(=O)OCc1ccccc1
- outcome [7]: inactive
- outcome [3]: inactive
- outcome [4]: inactive
- outcome [5]: inactive
- AC50 [6]: 50.5 µM (active)

Compound: OCCOCCO
- outcome [4]: inactive
- outcome [5]: inactive
- outcome [6]: inactive

Compound: CC(C)(C)C(O)(CCc1ccc(Cl)cc1)Cn1cncn1 (centres undefined)
- outcome [1]: inactive
- AC50 [2]: 18.2 µM (active)
- AC50 [4]: 0.162 µM (active)
- AC50 [5]: 9.92 µM (active)
- outcome [6]: inactive

Compound: CC(C)COC(=O)c1ccccc1C(=O)OCC(C)C
- outcome [7]: inactive
- outcome [3]: inactive
- outcome [4]: inactive
- outcome [5]: inactive
- AC50 [6]: 80.3 µM (active)

Compound: Nc1cc(Cl)cc(C(=O)O)c1Cl
- outcome [4]: inactive
- outcome [5]: inactive
- outcome [6]: inactive

Compound: CCC[CH2][Sn]([Cl])([CH2]CCC)[CH2]CCC
- AC50 [8]: 0.159 µM (active)
- AC50 [7]: 0.344 µM (active)
- AC50 [3]: 0.079 µM (active)
- AC50 [4]: 0.0886 µM (active)
- AC50 [5]: 4.18 µM (active)
- AC50 [6]: 0.0308 µM (active)

— PubChem BioAssay (EPA / NIEHS)
